Screening results as filed in PubChem BioAssay.
PTHR1 agonist: qHTS for PTHR1 Agonists: Primary Screen | HEK293 GP2 PTHR1 cells, GloSensor cAMP luminescence, 1 h | Parathyroid hormone/parathyroid hormone-related peptide receptor (Homo sapiens), Q03431 | 0.075% of 410,000 active | Potency, µM (doses to about 115 µM), for inactives: top-dose activation, actives largely listed as activators | AID 743266, 2014; note: nearly all actives have a fitted effect of over 55% in size
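HEK-293-derived GP2 cells expressing PTHR1 and a GloSensor cAMP reporter, 3,000/well, plated overnight, given luciferin plus IBMX (each 0.5 mM as added) for 1 h at 37 °C, then compound for 1 h at 37 °C. Luminescence was read after 15 min at room temperature.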
HEK293 tox: qHTS of GLP-1 Receptor Inverse Agonists: Cytotox Screen | HEK293 cAMP-luciferase reporter cells, luminescence, 24 h | Potency, µM (top dose mostly 38.3 µM), inactives show at the top dose activity change, negative = inhibition, most hits filed as inhibitors | 0.13% of 410,000 active;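 note: loss of luciferase light is scored as toxicity; % is set by controls: 0 for no effect and ±100 for the full control effect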
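Here, cytotoxicity is scored as loss of luminescence. The MLSMR collection was tested on cells seeded in medium containing 10% Nu serum, with a 24 hr compound exposure preceded by 12 hours of culture.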
GLP-1R agonist: qHTS of GLP-1 Receptor Agonists; HEK293 GLP-1R CRE-luciferase, luminescence, 4-6 h; cells express a hypersensitive GLP-1R form; Potency, µM (highest dose often 45.6 µM), without a hit: at the highest dose activation, most hits filed as activators; 0.007% of 380,000 active; AID 624172, 2012; note: % of control where 0% means no effect
Target sequence (P43220 whole entry, looked up): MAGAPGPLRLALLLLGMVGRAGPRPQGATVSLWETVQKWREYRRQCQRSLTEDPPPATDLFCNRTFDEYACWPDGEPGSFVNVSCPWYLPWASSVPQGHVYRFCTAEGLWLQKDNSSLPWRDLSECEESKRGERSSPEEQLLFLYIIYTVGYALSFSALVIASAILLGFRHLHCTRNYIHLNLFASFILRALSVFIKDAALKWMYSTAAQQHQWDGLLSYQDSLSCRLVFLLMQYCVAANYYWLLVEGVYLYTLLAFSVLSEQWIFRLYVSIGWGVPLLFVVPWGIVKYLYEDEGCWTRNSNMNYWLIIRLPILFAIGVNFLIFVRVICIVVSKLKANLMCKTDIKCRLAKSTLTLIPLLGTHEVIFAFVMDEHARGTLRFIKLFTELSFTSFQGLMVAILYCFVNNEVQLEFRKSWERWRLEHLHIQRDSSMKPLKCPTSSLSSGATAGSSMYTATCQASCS
GLP1R inv ag: qHTS of GLP-1 Receptor Inverse Agonists (Inhibition Mode); HEK293 GLP-1R CRE-luciferase, luminescence, 24 h; GLP-1R form is constitutively active; Potency, µM (doses to about 38.3 µM), inactives show at the highest dose activity change, negative = inhibition, most hits filed as inhibitors; Glucagon-like peptide 1 receptor (Homo sapiens), P43220; AID 624417, 2012; 1.6% of 410,000 active; note: % is set by controls: 0 for no effect and ±100 for the full control effect; nearly all actives have a fitted effect of over 55% in size
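Readout was luciferase luminescence, measured 12 min after detection reagent at room temperature. Beforehand, GLP-1R reporter HEK293 cells had sat 12 h, then received compounds for 24 hr at 37 deg C.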
* hit, by the source's call; [ ] = another dose, or the depositor's remark. A selection: hits, their analogues and other compounds. The true share with any hit is near 1.7%. Calls come from the whole dose curve; as a rule, active = well fitted curve in the direction sought with a large enough effect; inconclusive = small, poorly fitted or top-dose-only effect, or another doubt; inactive = no such curve, though single readings can be large; an effect the other way counts as inactive or inconclusive. Potency is the fitted concentration of half-maximal effect.

What do the screens show for `COc1cc(CNC2CCCC2)cc(Cl)c1OCc1ccccc1F`?
PTHR1 agonist: -8%; HEK293 tox: inconclusive; GLP-1R agonist: 0%; GLP1R inv ag: 3.5µM*

Results for COc1ccc(OCCN2CCN(C(=O)c3ccc(OC)cc3)CC2)cc1 ?
PTHR1 agonist: -23%; HEK293 tox: -9%; GLP-1R agonist: 5%; GLP1R inv ag: -7%

How did Cc1cccc(NC(=O)c2sc3nc(C)nc(N4CCOCC4)c3c2C)c1 do in these assays?
PTHR1 agonist: -18%; HEK293 tox: 2%; GLP-1R agonist: 27%; GLP1R inv ag: 7%

Results for Cc1cccc(NC(=O)c2cn(-c3ccccc3)nc2-c2ccccc2)c1C ?
PTHR1 agonist: -6%; HEK293 tox: 6%; GLP1R inv ag: 4.5µM*

Results for Cc1ccc(S(=O)(=O)NCC(c2ccco2)N2CCN(c3ccccc3F)CC2)cc1 (stereo unspecified) ?
PTHR1 agonist: inactive; HEK293 tox: 11%; GLP1R inv ag: inconclusive

Results for COc1ccc(/C=C/C2=CC(C)(C)NC(=S)N2)cc1OC ?
PTHR1 agonist: -78%; HEK293 tox: inconclusive; GLP-1R agonist: 23%; GLP1R inv ag: inconclusive

What do the screens show for `O=C(Cc1cn(Cc2cccc(Cl)c2)c2ccccc12)N1CCCCCC1`?
PTHR1 agonist: -32%; HEK293 tox: 0%; GLP-1R agonist: 1%; GLP1R inv ag: 10µM*

How did Cc1ccc2onc(CNC(=O)Nc3ccccc3C#N)c2c1 do in these assays?
PTHR1 agonist: inactive; HEK293 tox: -8%; GLP1R inv ag: 6%

How did Cc1cccc(/C=C/c2onc(C)c2S(=O)(=O)N2CCC(C(=O)N3CCCCCC3)CC2)c1 do in these assays?
PTHR1 agonist: -24%; HEK293 tox: -3%; GLP-1R agonist: -4%; GLP1R inv ag: 2.8µM*

What do the screens show for `CCOC(=O)c1c(C)oc2nc(C)nc(NCc3ccccc3OC)c12`?
PTHR1 agonist: -6%; HEK293 tox: 8%; GLP1R inv ag: 9%

What do the screens show for `Cc1cccc(-n2ncc3c(NC(C)C)ncnc32)c1`?
PTHR1 agonist: -12%; HEK293 tox: -22%; GLP-1R agonist: 4%; GLP1R inv ag: inconclusive

How did Cc1nc(N2CCCCC2)c2c(C)c(C(=O)Nc3ccc4c(c3)OCCO4)sc2n1 do in these assays?
PTHR1 agonist: -29%; HEK293 tox: -23%; GLP-1R agonist: -1%; GLP1R inv ag: 5.6µM*

Results for COc1ccc(-n2cc(-c3ccccc3)c3c(NC4CCCC4)ncnc32)cc1 ?
PTHR1 agonist: -21%; HEK293 tox: 1%; GLP1R inv ag: 1.8µM*

How did Fc1ccc(CN2CCc3nc(N4CCN(c5ccccc5F)CC4)ncc3C2)c(F)c1 do in these assays?
PTHR1 agonist: -23%; HEK293 tox: 0%; GLP1R inv ag: -1%

What do the screens show for `O=[N+]([O-])CC(c1ccc(F)cc1)c1c[nH]c2ccccc12` (stereo unspecified)?
PTHR1 agonist: -7%; HEK293 tox: -26%; GLP-1R agonist: 3%; GLP1R inv ag: 7.1µM*

How did COc1ccc(-c2n[nH]c(C)c2-c2cscn2)c(O)c1 do in these assays?
PTHR1 agonist: -13%; HEK293 tox: -3%; GLP-1R agonist: 1%; GLP1R inv ag: -12%

What do the screens show for `OCCN1CCN(CCC=C2c3ccccc3Sc3ccc(Cl)cc32)CC1`?
GLP-1R agonist: -5%[19.8 µM]

How did CCOC(=O)c1ccc(N2C(=O)c3n[nH]c(-c4ccco4)c3C2c2ccc([N+](=O)[O-])cc2)cc1 (stereo unspecified) do in these assays?
PTHR1 agonist: -34%; HEK293 tox: inconclusive; GLP-1R agonist: -10%; GLP1R inv ag: 7.1µM*

Results for CCC(Sc1nc2ccccc2c2nc(CCc3c(C)n[nH]c3C)nn12)C(=O)Nc1ccc(OC)cc1 (stereo unspecified) ?
PTHR1 agonist: inactive; HEK293 tox: -2%; GLP1R inv ag: 13%

Results for COc1cccc(-c2nc(-c3ccc(-c4ccccc4)nc3OC)no2)c1 ?
PTHR1 agonist: 29%; HEK293 tox: 0%; GLP1R inv ag: 13%

Results for CC(C)C[C@@H](CN1CCCC1CN1C(=S)NC[C@@H]1Cc1ccc(O)cc1)N1C[C@H](Cc2ccc(O)cc2)N(CC2CCCCC2)C1=S (stereo partly specified) ?
PTHR1 agonist: inactive; HEK293 tox: inconclusive; GLP-1R agonist: -1%; GLP1R inv ag: 11µM*

How did Cc1cc(S(=O)(=O)Nc2cc3c(cc2NCc2ccccc2)n(C)c(=O)n3C)ccc1F do in these assays?
PTHR1 agonist: -28%; HEK293 tox: -14%; GLP1R inv ag: 0%

How did Cc1ccc(CN2CCCn3nc(C(=O)NCc4ccc(N(C)C)cc4)cc3C2=O)cc1 do in these assays?
PTHR1 agonist: -23%; HEK293 tox: 1%; GLP1R inv ag: -27%

Results for Cc1ccccc1CCNC(=O)c1ccc2c(c1)c(C)c(C)n2Cc1ccccc1 ?
PTHR1 agonist: 15%; HEK293 tox: 4%; GLP1R inv ag: 10µM*

Results for CCOc1cc(/C=N\Nc2nc(Nc3ccccc3)nc(N3CCOCC3)n2)ccc1OC(=O)c1ccco1 ?
PTHR1 agonist: inactive; HEK293 tox: 8%; GLP-1R agonist: -9%; GLP1R inv ag: 7.1µM*

Results for CCN(C(=O)CCS(=O)(=O)c1cc2[nH]c(=O)c(=O)[nH]c2cc1C)c1ccccc1 ?
PTHR1 agonist: -12%; HEK293 tox: 6%; GLP1R inv ag: 4%

Results for COC(=O)CN1C(=O)CSc2ccc(S(=O)(=O)Nc3ccccc3)cc21 ?
PTHR1 agonist: -15%; HEK293 tox: -5%; GLP1R inv ag: -3%

What do the screens show for `CN1CCCC(CN2c3ccccc3Sc3ccccc32)C1` (stereo unspecified)?
PTHR1 agonist: -11%; HEK293 tox: -20%; GLP-1R agonist: 7%; GLP1R inv ag: 10µM*

What do the screens show for `COc1ccc(/C=C2\SC(=S)N(CCC(=O)NCCCN3CCOCC3)C2=O)cc1`?
PTHR1 agonist: inactive; HEK293 tox: inconclusive; GLP-1R agonist: -1%; GLP1R inv ag: inconclusive
